Measurements: PubChem BioAssay (EPA / NIEHS)
The source made the active and inactive calls. How the source made its calls: active means hit-call score of the fitted dose curve at least 0.9, where 1 is the maximum; inactive means score below 0.9.

How the values were obtained:
[1] = ATG_CRE_CIS: Attagene CIS-FACTORIAL HepG2 Assay for human cAMP Responsive Element (CRE) binding protein 3 (AID 2282926); details: HepG2 CRE cis-reporter, Attagene multiplexed mRNA; actives raise or lower the signal
In short: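 Capillary electrophoresis of 6-FAM-labelled, HpaI-digested PCR products quantified reporter transcripts. These came from HepG2 transiently transfected with cis-element reporters and exposed to test chemicals for 24 hours, with DMSO defining baseline activity.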

[2] = biological target: CCAAT/enhancer-binding protein beta (Homo sapiens) (UniProt P17676); experiment: ATG_C_EBP_CIS: Attagene CIS-FACTORIAL HepG2 Assay for human CCAAT/Enhancer Binding Protein (C/EBP) beta (AID 2282927); details: HepG2 Attagene cis-factorial transcription factor reporter; actives raise or lower the signal
In short: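 HepG2 transiently transfected with multiplexed reporter units under cis-regulatory promoters reporting endogenous C/EBPb activity. After 24 h exposure, reporter mRNA assayed by RT-PCR, fluorescent labelling, HpaI digestion and capillary electrophoresis; bidirectional fitting versus DMSO.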

[3] = ATG_CMV_CIS: Attagene CIS-FACTORIAL HepG2 Assay for human CMV (Internal Marker) (AID 2282928); details: HepG2 CMV promoter reporter, transcription factor profiling; actives raise or lower the signal;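 further: endpoint acts as a background internal control marker rather than a target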
In short: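 Readout: fluorescent reporter cDNA fragments separated by capillary electrophoresis after RT-PCR and HpaI cut. Cells: HepG2 carrying transfected cis-promoter reporter constructs, dosed 24 h. Endpoint serves as background internal-marker control, fit bidirectionally versus DMSO.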

[4] = ATG_DR4_LXR_CIS: Attagene CIS-FACTORIAL HepG2 Assay for human Liver X Receptor (LXR), DR4 submotif (AID 2282929); details: HepG2 Attagene DR4 cis-reporter, mRNA transcription; actives raise or lower the signal
In short: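 HepG2 cells transiently transfected with cis-promoter-driven multiplexed reporter units (DR4 element) were dosed for 24 h. Reporter mRNA was quantified by RT-PCR, fluorescent primer extension, HpaI digestion and capillary electrophoresis; bidirectional fitting versus DMSO baseline.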

[5] = biological target: Aryl hydrocarbon receptor (Homo sapiens) (UniProt P35869); experiment: ATG_Ahr_CIS: Attagene CIS-FACTORIAL HepG2 Assay for human Aryl Hydrocarbon Receptor (Ahr) (AID 2282930); details: HepG2 AhR cis-factorial reporter transcription; actives raise or lower the signal
In short: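 HepG2 cells transiently transfected with cis-element-driven multiplexed reporter units; endogenous AhR activity read as reporter mRNA 24 h after dosing, via RT-PCR, 6-FAM labelling, HpaI digestion and capillary electrophoresis. Bidirectional fit relative to DMSO.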

[6] = ATG_AP_1_CIS: Attagene CIS-FACTORIAL HepG2 Assay for human Activator Protein 1 (AP-1) (AID 2282931); details: HepG2 Attagene cis-factorial AP-1 reporter mRNA; actives raise or lower the signal
In short: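 HepG2 cells transiently transfected with cis-element-driven multiplex reporter units; 24 h compound exposure. Reporter mRNA quantified by RT-PCR, FAM-labelled fragments resolved by capillary electrophoresis; bidirectional fit versus DMSO baseline.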

[7] = ATG_AP_2_CIS: Attagene CIS-FACTORIAL HepG2 Assay for human Activator Protein 2 (AP-2) (AID 2282932); details: HepG2 AP-2 cis-reporter, Attagene transcription factor profiling; actives raise or lower the signal
In short: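 Liver-derived HepG2 line, cis-reporter system measuring endogenous factors; 24 h dosing; reporter mRNA detected by fluorescent RT-PCR and capillary electrophoresis.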

[8] = ATG_BRE_CIS: Attagene CIS-FACTORIAL HepG2 Assay for human Bone Morphogenetic Protein (BMP) Response Element (BRE) (AID 2282933); details: HepG2 BMP response element reporter, Attagene transcription factor profiling; actives raise or lower the signal
In short: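 Endogenous transcription factor activity read in transiently transfected HepG2 cells after 24 h chemical exposure. Bidirectional curve fitting against DMSO; readout is reporter transcript level by RT-PCR with capillary electrophoresis of labelled products.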

[9] = biological target: Retinoic acid receptor alpha (Homo sapiens) (UniProt P10276); experiment: ATG_DR5_RAR_CIS: Attagene CIS-FACTORIAL HepG2 Assay for human Retinoic Acid Receptor Alpha (RARE), DR5 submotif (AID 2282934); details: HepG2 Attagene cis-factorial RARE DR5 reporter, mRNA; actives raise or lower the signal
In short: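 HepG2 cells transiently transfected with multiplexed reporter units; DR5 cis-element drives reporter through endogenous transcription factors. After 24 h dosing, reporter mRNA quantified by RT-PCR, fluorescent labeling, HpaI digestion and capillary electrophoresis; bidirectional fitting versus DMSO.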

Aryl hydrocarbon receptor (Homo sapiens), sequence (P35869 whole entry, looked up): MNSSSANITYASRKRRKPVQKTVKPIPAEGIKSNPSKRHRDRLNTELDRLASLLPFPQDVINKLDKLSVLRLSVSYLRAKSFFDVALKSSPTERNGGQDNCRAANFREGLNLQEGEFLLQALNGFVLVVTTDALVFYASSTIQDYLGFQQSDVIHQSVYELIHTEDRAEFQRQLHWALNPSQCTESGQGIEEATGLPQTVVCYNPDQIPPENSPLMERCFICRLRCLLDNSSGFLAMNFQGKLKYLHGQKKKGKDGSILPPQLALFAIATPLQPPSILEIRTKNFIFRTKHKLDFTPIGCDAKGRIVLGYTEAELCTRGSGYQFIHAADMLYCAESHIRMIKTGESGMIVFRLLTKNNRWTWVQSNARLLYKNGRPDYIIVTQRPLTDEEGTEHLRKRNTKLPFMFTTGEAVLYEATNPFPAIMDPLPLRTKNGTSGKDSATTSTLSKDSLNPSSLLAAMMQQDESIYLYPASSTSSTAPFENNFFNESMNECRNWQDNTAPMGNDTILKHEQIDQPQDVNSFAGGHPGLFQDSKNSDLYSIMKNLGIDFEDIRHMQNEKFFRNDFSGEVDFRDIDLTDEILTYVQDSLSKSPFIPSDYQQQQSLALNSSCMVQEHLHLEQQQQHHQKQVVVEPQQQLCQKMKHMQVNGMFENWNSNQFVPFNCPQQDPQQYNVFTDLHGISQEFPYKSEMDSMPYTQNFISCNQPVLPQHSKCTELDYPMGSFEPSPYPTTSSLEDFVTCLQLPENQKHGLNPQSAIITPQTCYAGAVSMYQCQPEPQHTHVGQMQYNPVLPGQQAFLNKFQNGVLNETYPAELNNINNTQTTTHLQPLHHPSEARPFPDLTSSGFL
CCAAT/enhancer-binding protein beta (Homo sapiens), sequence (P17676 whole entry, looked up): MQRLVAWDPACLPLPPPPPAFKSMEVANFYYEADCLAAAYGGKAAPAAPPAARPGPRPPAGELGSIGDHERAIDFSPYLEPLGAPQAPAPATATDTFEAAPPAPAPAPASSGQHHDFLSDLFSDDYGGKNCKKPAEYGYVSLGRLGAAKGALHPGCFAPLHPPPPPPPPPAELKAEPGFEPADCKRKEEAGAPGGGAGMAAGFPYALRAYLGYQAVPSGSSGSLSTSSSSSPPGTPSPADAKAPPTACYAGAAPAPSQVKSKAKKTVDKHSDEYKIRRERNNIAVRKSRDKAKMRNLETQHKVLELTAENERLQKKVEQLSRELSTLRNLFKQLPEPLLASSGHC
Retinoic acid receptor alpha (Homo sapiens), sequence (P10276 whole entry, looked up): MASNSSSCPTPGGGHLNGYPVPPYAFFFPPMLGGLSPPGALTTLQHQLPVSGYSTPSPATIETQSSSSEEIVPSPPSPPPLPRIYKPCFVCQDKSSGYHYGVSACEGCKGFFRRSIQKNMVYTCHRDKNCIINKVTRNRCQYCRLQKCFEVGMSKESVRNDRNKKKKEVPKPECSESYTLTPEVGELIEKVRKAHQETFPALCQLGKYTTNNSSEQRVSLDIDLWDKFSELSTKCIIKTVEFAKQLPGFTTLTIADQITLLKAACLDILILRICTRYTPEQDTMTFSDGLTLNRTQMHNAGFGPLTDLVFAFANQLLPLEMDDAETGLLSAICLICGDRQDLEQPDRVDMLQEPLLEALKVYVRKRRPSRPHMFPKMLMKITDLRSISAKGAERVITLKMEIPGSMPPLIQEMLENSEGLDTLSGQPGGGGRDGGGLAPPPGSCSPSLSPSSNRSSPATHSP

SMILES	outcome [1]	outcome [2]	outcome [3]	outcome [4]	outcome [5]	outcome [6]	outcome [7]	outcome [8]	outcome [9]	AC50 [5]	AC50 [1]	AC50 [4]	AC50 [6]	AC50 [3]	AC50 [7]	AC50 [8]
COc1ccc2[nH]cc(CCNC(C)=O)c2c1	inactive	inactive	inactive	inactive	inactive	inactive	inactive	inactive								
O=C(O)c1cccc(Cl)n1	inactive	inactive	inactive	inactive	inactive	inactive	inactive	inactive	inactive							
CCOC(=O)C=Cc1ccccc1	inactive	inactive	inactive	inactive	inactive	inactive	inactive	inactive								
O=C(O)c1ccc(C(=O)O)c(C(=O)O)c1	inactive	inactive	inactive	inactive	inactive	inactive	inactive	inactive	inactive							
COC(=O)c1cccc(C(=O)OC)c1	inactive	inactive	inactive	inactive		inactive	inactive	inactive	inactive	71.4 µM (active)						
CC(=O)c1ccc2ccccc2c1	inactive	inactive	inactive	inactive		inactive	inactive	inactive		3.53 µM (active)						
Cc1ccccc1S		inactive	inactive		inactive		inactive	inactive			72.3 µM (active)	75.5 µM (active)	36.6 µM (active)			
Cc1cccc(C)c1	inactive	inactive	inactive	inactive	inactive	inactive	inactive	inactive								
CC1=CC(C)C(C=O)C(C)C1 (configuration not stated) (tested in a mixture with another compound)	inactive	inactive	inactive	inactive	inactive	inactive	inactive	inactive								
CCCCOCCOCCO	inactive	inactive	inactive	inactive	inactive	inactive	inactive	inactive	inactive							
CCCCCCCCCCCCOCCOS(=O)(=O)O	inactive	inactive	inactive	inactive	inactive	inactive	inactive	inactive								
O=[N+]([O-])c1cc(N(CCO)CCO)ccc1NCCO	inactive	inactive	inactive	inactive	inactive	inactive	inactive	inactive								
C=CC(=O)OCC(CO)(COC(=O)C=C)COC(=O)C=C		inactive			inactive						163 µM (active)	18 µM (active)	100 µM (active)	5.31 µM (active)	27.8 µM (active)	100 µM (active)
CCCCCCCCCCO[C@@H]1O[C@H](CO)[C@@H](O)[C@H](O)[C@H]1O	inactive	inactive	inactive		inactive	inactive	inactive	inactive	inactive			125 µM (active)				
